Records with an inconclusive call do not appear. A call without a number means that no potency is given here. Some compounds were tested as several samples or in several runs, with calls that do not always agree. Activity calls are given as the source filed them. Unless noted, calls come from the whole dose curve; as a rule, active = well fitted curve in the direction sought with a large enough effect in the repeat runs; inconclusive = weak or mixed curves; inactive = no such curve, though single readings can be large; an effect the other way counts as inactive or inconclusive.
biological target: Nuclear receptor subfamily 1 group I member 3 (Homo sapiens) (UniProt Q14994); assay: qHTS assay to identify small molecule antagonists of the constitutive androstane receptor (CAR) signaling pathway (AID 1224838); conditions: HepG2-CYP2B6-hCAR luciferase, CITCO-stimulated, 24 h; series mostly up to 92.4 µM; activity, negative = inhibition: at the top concentration;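 note: HepG2 cells stably expressing hCAR with CYP2B6 luciferase reporter stimulated by CITCO; nearly all actives have a fitted effect of over 40% in size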; note: potency is the fitted concentration of half-maximal effect
In short: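 Cell line: HepG2 double-stable for hCAR and CYP2B6-2.2kb reporter. Agonist: CITCO, 50 nM final. Compounds: 15 concentrations, 24 h, 37 C. Detection: ONE-Glo luminescence.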

Nuclear receptor subfamily 1 group I member 3 (Homo sapiens), sequence (Q14994 whole entry, looked up): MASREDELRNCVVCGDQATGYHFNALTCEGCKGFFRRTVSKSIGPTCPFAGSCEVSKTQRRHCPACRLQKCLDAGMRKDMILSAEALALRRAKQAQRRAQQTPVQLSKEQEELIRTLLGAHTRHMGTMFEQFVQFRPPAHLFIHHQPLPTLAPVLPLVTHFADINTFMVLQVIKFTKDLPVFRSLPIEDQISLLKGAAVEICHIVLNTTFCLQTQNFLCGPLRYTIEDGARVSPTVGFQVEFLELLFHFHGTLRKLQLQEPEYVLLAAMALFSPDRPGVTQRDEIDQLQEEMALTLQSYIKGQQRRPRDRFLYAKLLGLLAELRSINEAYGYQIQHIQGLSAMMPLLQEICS

Compound	Potency
OCC(O)CCl (centres undefined)	inactive
CNCC(O)c1ccc(O)cc1 (centres undefined)	inactive
Cl[C@H]1OCCO[C@@H]1Cl	inactive
N#CN=C(N)N	inactive
N#Cc1cccc(C#N)c1	inactive
COC(C)(C)CCCC(C)C/C=C/C(C)=C/C(=O)OC(C)C (centres undefined)	inactive
Nc1cccc(Cl)c1	inactive
Clc1cnc(Oc2ccc(Oc3ncc(Cl)cc3Cl)cc2)c(Cl)c1	inactive
C=CCN=C=S	inactive
CSc1nnc(C(C)(C)C)c(=O)n1N	inactive
O=[N+]([O-])c1ccc(Cl)c(Cl)c1	inactive
FC(F)(F)c1ccc(Cl)cc1	inactive
CNC(=O)Oc1cccc2ccccc12	inactive
Sc1ccccc1	62 µM (active) and inactive
CNC(=O)O/N=C/C(C)(C)S(C)=O (centres undefined)	inactive
O=C(O)Cc1ccccc1	inactive
CN(C)C(=O)Nc1cccc(C(F)(F)F)c1	inactive
CC(C)c1cccc(C(C)C)c1O	inactive
CNC(=O)O/N=C/C(C)(C)SC	inactive
CC(C)CCCCCCOC(=O)c1ccccc1C(=O)OCCCCCCC(C)C	inactive
C=CC#N	inactive
O=C(O)C1C(C(=O)O)C2(Cl)C(Cl)=C(Cl)C1(Cl)C2(Cl)Cl (centres undefined)	inactive
Cc1cccc(N)c1	inactive
CN(C)NC(=O)CCC(=O)O	inactive

biological target: Nuclear receptor subfamily 1 group I member 3 (Homo sapiens) (UniProt Q14994); assay: qHTS assay to identify small molecule agonists of the constitutive androstane receptor (CAR) signaling pathway (AID 1224839); conditions: HepG2 hCAR CYP2B6-luciferase, agonist mode, 24 h; series mostly up to 92.4 µM; activation: at the top concentration; note: nearly all actives have a fitted effect of over 15% in size; note: potency is the fitted concentration of half-maximal effect;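 for activation: HepG2 cells stably carrying human CAR and a CYP2B6 luciferase reporter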
In short: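 Double-stable HepG2 cells (hCAR, CYP2B6-2.2kb) seeded 4 h before compound addition. Exposure 24 h with 0.75 uM PK11195 final. Luciferase detected by ONE-Glo.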

Compound	Potency	activation
OCC(O)CCl (centres undefined)	inactive	–
CNCC(O)c1ccc(O)cc1 (centres undefined)	inactive	–
Cl[C@H]1OCCO[C@@H]1Cl	inactive	–
N#CN=C(N)N	inactive	–
N#Cc1cccc(C#N)c1	inactive	–
COC(C)(C)CCCC(C)C/C=C/C(C)=C/C(=O)OC(C)C (centres undefined)	–	7.47% [at 42.5 µM] (inactive)
Nc1cccc(Cl)c1	inactive	–
Clc1cnc(Oc2ccc(Oc3ncc(Cl)cc3Cl)cc2)c(Cl)c1	inactive	–
C=CCN=C=S	inactive	–
CSc1nnc(C(C)(C)C)c(=O)n1N	inactive	–
Cc1cc(Cl)ccc1OC(C)C(=O)O (centres undefined)	inactive	–
O=[N+]([O-])c1ccc(Cl)c(Cl)c1	inactive	–
FC(F)(F)c1ccc(Cl)cc1	inactive	–
CNC(=O)Oc1cccc2ccccc12	61.1 µM (active) and inactive	–
Sc1ccccc1	inactive	–
CNC(=O)O/N=C/C(C)(C)S(C)=O (centres undefined)	inactive	–
O=C(O)Cc1ccccc1	–	-2.14% [at 42.5 µM] (inactive)
CN(C)C(=O)Nc1cccc(C(F)(F)F)c1	inactive	–
CNC(=O)O/N=C/C(C)(C)SC	inactive	–
CC(C)CCCCCCOC(=O)c1ccccc1C(=O)OCCCCCCC(C)C	inactive	–
C=CC#N	inactive	–
O=C(O)C1C(C(=O)O)C2(Cl)C(Cl)=C(Cl)C1(Cl)C2(Cl)Cl (centres undefined)	inactive	–
Cc1cccc(N)c1	inactive	–
CN(C)NC(=O)CCC(=O)O	inactive	–

system: not listed separately; assay: qHTS assay to identify small molecule antagonists of the estrogen related receptor signaling pathway with the pleiotropic PPARgamma coactivator (PGC) from Tox21 10K library - cell viability counter screen (AID 1224840; active = well fitted cell-killing curve with a large enough effect in the repeat runs, not every such curve was filed as active; note: nearly all actives have a fitted effect of over 40% in size); conditions: PGC/ERR reporter cells viability, CellTiter-Fluor, 17.5 h; series mostly up to 92.4 µM; viability change, negative = cytotoxic: at the top concentration
In short: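 Following seeding of 2,000 PGC/ERR cells/well and 6 hours' incubation, test compounds were delivered in DMSO. The plates then sat 17.5 hours at 37 C before a fluorogenic live-cell protease reagent (CellTiter-Fluor) was read after 30 min.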

Compound	Potency
OCC(O)CCl (centres undefined)	inactive
CNCC(O)c1ccc(O)cc1 (centres undefined)	inactive
Cl[C@H]1OCCO[C@@H]1Cl	inactive
O=C(O)CCCc1ccc(N(CCCl)CCCl)cc1	inactive
N#CN=C(N)N	inactive
N#Cc1cccc(C#N)c1	inactive
COC(C)(C)CCCC(C)C/C=C/C(C)=C/C(=O)OC(C)C (centres undefined)	inactive
Nc1cccc(Cl)c1	inactive
Clc1cnc(Oc2ccc(Oc3ncc(Cl)cc3Cl)cc2)c(Cl)c1	inactive
Cc1cc(O)ccc1Cl	inactive
C=CCN=C=S	inactive
Cc1ccc(O)c(C)c1	inactive
CSc1nnc(C(C)(C)C)c(=O)n1N	inactive
Cc1cc(Cl)ccc1OC(C)C(=O)O (centres undefined)	inactive
O=[N+]([O-])c1ccc(Cl)c(Cl)c1	inactive
FC(F)(F)c1ccc(Cl)cc1	inactive
CNC(=O)Oc1cccc2ccccc12	inactive
Sc1ccccc1	inactive
CNC(=O)O/N=C/C(C)(C)S(C)=O (centres undefined)	inactive
CCNc1nc(Cl)nc(NC(C)C)n1	inactive
O=[N+]([O-])c1cc([As](=O)(O)O)ccc1O	inactive
O=C(O)Cc1ccccc1	inactive
CN(C)C(=O)Nc1cccc(C(F)(F)F)c1	inactive
CC(C)c1cccc(C(C)C)c1O	inactive
CNC(=O)O/N=C/C(C)(C)SC	inactive
CC(C)CCCCCCOC(=O)c1ccccc1C(=O)OCCCCCCC(C)C	inactive
C=CC#N	inactive
O=C(O)C1C(C(=O)O)C2(Cl)C(Cl)=C(Cl)C1(Cl)C2(Cl)Cl (centres undefined)	inactive
Cc1cccc(N)c1	inactive
CN(C)NC(=O)CCC(=O)O	inactive

system: not listed separately; assay: qHTS assay to identify small molecule antagonists of the estrogen related receptor signaling pathway with the pleiotropic PPARgamma coactivator (PGC) from Tox21 10K library (AID 1224841; call rule not given here; note: actives are mostly falling curves and most rising ones were filed inactive; nearly all actives have a fitted effect of over 50% in size); conditions: PGC/ERR reporter cell line, ONE-Glo luciferase, 18 h; series mostly up to 92.4 µM; activity, negative = inhibition: at the top concentration
In short: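 qHTS antagonist format: PGC/ERR cells, 2k/well, compound in DMSO by pin transfer after 6 h attachment, 18 h treatment at 37 C, One-Glo luminescence read at 30 min.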

Compound	Potency	activity, negative = inhibition
CNCC(O)c1ccc(O)cc1 (centres undefined)	inactive	–
Cl[C@H]1OCCO[C@@H]1Cl	inactive	–
COC(C)(C)CCCC(C)C/C=C/C(C)=C/C(=O)OC(C)C (centres undefined)	inactive	–
Nc1cccc(Cl)c1	inactive	–
Cc1cc(O)ccc1Cl	inactive	–
C=CCN=C=S	inactive	–
Cc1ccc(O)c(C)c1	inactive	–
O=[N+]([O-])c1ccc(Cl)c(Cl)c1	–	-5.64% (inactive)
CCNc1nc(Cl)nc(NC(C)C)n1	inactive	–
O=[N+]([O-])c1cc([As](=O)(O)O)ccc1O	inactive	–
O=C(O)Cc1ccccc1	inactive	–
CC(C)c1cccc(C(C)C)c1O	inactive	–
CNC(=O)O/N=C/C(C)(C)SC	inactive	–
C=CC#N	inactive	–
Cc1cccc(N)c1	inactive	–
CN(C)NC(=O)CCC(=O)O	inactive	–

From PubChem BioAssay (Tox21)
